High-throughput results as filed in PubChem BioAssay.
Sampled rows, rich in hits. Any-hit rate of the full collection: about 19%.
HT1080 IDH1KD tx: qHTS for induction of synthetic lethality in tumor cells producing 2HG: qHTS for the HT-1080-IDH1KD cell line. 360,000 tested, 2% active. Potency, µM (top dose mostly 46.1 µM), usual class: cytotoxic. HT-1080 IDH1 knockdown viability, ATP luminescence, 48 h
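IDH1KD HT-1080 cells, 750/well, RPMI + 5% FBS; compound pinned after 2 h settling; 48 h, 37 °C; CellTiter-Glo luminescence; % activity normalised to DMSO and no-cell wells; curves fitted, classed by r2 and efficacy.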
TDP1 cell noCPT: qHTS for Inhibitors of human tyrosyl-DNA phosphodiesterase 1 (TDP1): qHTS in cells in absence of CPT; DT40 Tdp1-/- hTDP1 cells, no CPT, ATP luminescence, 48 h; Potency, µM (titrated, usually from 46.2 µM), usual class: inhibitors; 420,000 tested, 15% active; AID 686978, 2013; also: nearly all actives have a fitted effect of over 55% in size
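Chicken DT40 Tdp1-/- cells stably complemented with human TDP1 were seeded at 400 cells/well with DMSO in place of 20 nM camptothecin. After compound pinning, cells grew at least 48 hr at 37 °C; viability read by CellTiter-Glo luminescence.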
IL1B secr inh: qHTS for Inhibitors of Inflammasome Signaling: IL-1-beta AlphaLISA Primary Screen | THP-1 LPS/ATP IL-1B secretion, AlphaLISA, 16 h; active compounds read low | AID 743279, 2014 | activity change, % at 57.5 µM | 360,000 tested, 4.7% active; in the data active = activity change below about -50%; inconclusive = mostly about -30% to -49%
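Secreted IL-1B measured by AlphaLISA bead assay after 16 h compound exposure of THP-1 cells; compounds (final up to 57.5 uM) added 1 h before LPS (250 ng/mL) and ATP (1.25 mM) stimulation; lower signal means less secretion.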
TDP1 cell CPT: qHTS for Inhibitors of human tyrosyl-DNA phosphodiesterase 1 (TDP1): qHTS in cells in presence of CPT | 420,000 tested, 12% active | Potency, µM (doses to about 46.2 µM), most hits filed as inhibitors | chicken DT40 Tdp1-/-;hTDP1 cells + 20 nM CPT, ATP luminescence, 48 h; also: nearly all actives have a fitted effect of over 55% in size
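Chicken DT40 Tdp1-/- cells stably complemented with human TDP1 were seeded at 400 cells/well in medium containing 20 nM camptothecin, exposed to pin-transferred compounds, and grown at 37 °C for at least 48 hr. Viability was read as ATP luminescence.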
HT1080-NT tox: qHTS for induction of synthetic lethality in tumor cells producing 2HG: qHTS for the HT-1080-NT fibrosarcoma cell line. 360,000 tested, 1.6% active. HT-1080-NT fibrosarcoma viability, CellTiter-Glo ATP luminescence, 48 h. Potency, µM (doses to about 46.1 µM), hits mostly cytotoxic;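 also: NT is the 2HG producing partner of a matched IDH1 knockdown line; nearly all actives have a fitted effect of over 55% in size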
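A 48-hour cytotoxicity screen used HT-1080-NT cells plated 2 hours before compound delivery. ATP-based CellTiter-Glo luminescence measured viability, normalized to DMSO and no-cell controls.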
Each line names hits and unclear results; the compound was inactive in the other large screens. Unless noted, calls follow the shape of the dose curve; as a rule, active = well fitted curve in the direction sought with a large enough effect; inconclusive = small, poorly fitted or top-dose-only effect, or another doubt; inactive = no such curve, though single readings can be large; an effect the other way counts as inactive or inconclusive.

CCOc1ccc(-c2c(C)nn3c(C)c(C(=O)NCc4cccc(OC)c4)cnc23)cc1OCC	TDP1 cell noCPT inconclusive, TDP1 cell CPT 9.2µM (no result: HT1080 IDH1KD tx, IL1B secr inh, HT1080-NT tox)
Cc1oc(-c2ccc(C(=O)NC(C)c3ccccc3)cc2)nc1CS(=O)(=O)c1ccccc1 (stereo not given)	none (no result: HT1080 IDH1KD tx, IL1B secr inh, HT1080-NT tox)
O=C(NNC(=O)c1cccnc1SCc1cccc([N+](=O)[O-])c1)c1cccnc1	TDP1 cell noCPT inconclusive
O=C1c2cccc(OCc3ccc(F)cc3)c2CCN1Cc1ccccc1	TDP1 cell noCPT inconclusive, IL1B secr inh -57, TDP1 cell CPT inconclusive
COc1ccc(OC)c(CCNC(=O)c2ccc3c(c2)N(Cc2ccc(C)cc2)CCS3)c1	TDP1 cell noCPT 23µM, TDP1 cell CPT inconclusive (no result: HT1080 IDH1KD tx, IL1B secr inh, HT1080-NT tox)
CN(C)c1ccc(C=Cc2nccc3ccccc23)cc1	HT1080 IDH1KD tx 21µM, TDP1 cell noCPT inconclusive, TDP1 cell CPT inconclusive, HT1080-NT tox inconclusive
CC(C)CCn1c(SCc2ccc(Cl)cc2)nc2c1c(=O)[nH]c(=O)n2C	TDP1 cell noCPT 18.4µM, TDP1 cell CPT 16.4µM
CCc1ccc(NC(=O)CC2C(=O)N(c3ccc(Cl)cc3)C(=O)N2Cc2ccco2)cc1 (stereo not given)	TDP1 cell noCPT inconclusive, TDP1 cell CPT 20.6µM (no result: HT1080 IDH1KD tx, IL1B secr inh, HT1080-NT tox)
Cc1cccc(CN(CC(=O)N/N=C/c2ccco2)S(=O)(=O)c2ccc(Cl)cc2)c1	TDP1 cell noCPT inconclusive, TDP1 cell CPT inconclusive
CCCCCNC(=O)N[C@H](C(=O)O)C(C)C	none
COc1ccccc1N1CCN(C(=S)Nc2ccc(S(=O)(=O)N3CCOCC3)cc2)CC1	HT1080 IDH1KD tx inconclusive, TDP1 cell noCPT 15µM, IL1B secr inh inconclusive, TDP1 cell CPT 18µM
COc1ccc(S(=O)(=O)Nc2cc3c(cc2NCc2ccccc2)n(C)c(=O)n3C)cc1OC	TDP1 cell noCPT 20.6µM, TDP1 cell CPT inconclusive (no result: HT1080 IDH1KD tx, IL1B secr inh, HT1080-NT tox)
COc1ccc(N2CCN(C(=O)C(=O)c3ccc(F)cc3)CC2)cc1	none
CC(=O)Nc1ccc(NC(=O)c2ccc(-n3c(C)ccc3C)cc2)cc1	TDP1 cell noCPT 16µM, IL1B secr inh -68, TDP1 cell CPT inconclusive
O=C(CC1C(=O)NCCN1Cc1ccccc1)NC1CCCCC1 (stereo not given)	none
CCn1nnc(-c2ccccc2NC(=O)c2cc(OC)c(OC)c(OC)c2)n1	TDP1 cell noCPT 14.6µM, TDP1 cell CPT inconclusive
Cc1nc(NCc2cnn(C)c2C)sc1-c1ccn(CC2COc3ccccc3O2)n1 (stereo not given)	TDP1 cell noCPT inconclusive (no result: HT1080 IDH1KD tx, IL1B secr inh, HT1080-NT tox)
CN1C(=O)CSC1=Nc1ccc(Br)cc1	none
COC(=O)c1c(NC(=O)c2ccoc2C)sc(C)c1C	none
O=C(N/N=C/c1ccc2c(c1)OCO2)c1ccc(COCC(F)(F)C(F)F)cc1	HT1080 IDH1KD tx 1.3µM, HT1080-NT tox 1µM
CCCCn1c(SCc2ccc(C(=O)OC)o2)nc2cc(S(N)(=O)=O)ccc21	TDP1 cell noCPT 9.2µM, IL1B secr inh -78, TDP1 cell CPT 3.3µM, HT1080-NT tox inconclusive
Cc1ccc([C@@H]2C[C@H]3CN(Cc4cccc(Cl)c4)C(=O)[C@]34CCCN24)o1	none
CCCCN(C)C(=O)c1ccc2c(c1)N(Cc1ccc(F)cc1)C(=O)c1ccccc1S2(=O)=O	TDP1 cell noCPT 16µM, TDP1 cell CPT 16µM (no result: HT1080 IDH1KD tx, IL1B secr inh, HT1080-NT tox)
O=C(O)c1cccc(Nc2ncnc3sccc23)c1	none
Cc1cc(C)cc(C(=O)NC(CC(N)=O)c2ccc(N3CCCCCC3)c([N+](=O)[O-])c2)c1 (stereo not given)	none
COC(=O)c1cccc(NC(=O)CCc2c(C)noc2C)c1	none
CCc1nc2ccc(C(=O)NCCC(C)C)cn2c1N(C)Cc1nccs1	TDP1 cell noCPT inconclusive, TDP1 cell CPT inconclusive
COc1ccc(C2CC(c3ccc(OC)c(OC)c3)=NN2C(=O)c2ccccc2)cc1 (stereo not given)	none
COc1ccc(NC(=O)c2cccc3c(-c4ccc(OC)cc4C)coc23)cc1	HT1080 IDH1KD tx inconclusive, TDP1 cell noCPT inconclusive, TDP1 cell CPT inconclusive, HT1080-NT tox inconclusive
Cc1ccn2c(Nc3ccccc3C)c(-c3ccncc3)nc2c1	TDP1 cell noCPT 14.6µM, IL1B secr inh -88.7, TDP1 cell CPT 16.4µM
CC1CCN(c2oc(-c3cccs3)nc2S(=O)(=O)c2ccccc2)CC1	TDP1 cell noCPT 21µM, TDP1 cell CPT inconclusive (no result: HT1080 IDH1KD tx, IL1B secr inh, HT1080-NT tox)
O=[N+]([O-])c1ccccc1C=NNC(=S)NN=Cc1ccccc1[N+](=O)[O-]	HT1080 IDH1KD tx inconclusive, TDP1 cell noCPT 3.26µM, TDP1 cell CPT 6.51µM, HT1080-NT tox inconclusive
COC(=O)Cc1ccc(NC(=S)NCc2cccc(OC)c2)cc1	TDP1 cell noCPT inconclusive
COCCCNC(=O)c1cc2cc(Br)ccc2oc1=O	HT1080-NT tox inconclusive
CCN(CC)c1nc(Nc2ccc([N+](=O)[O-])cc2)nc(N(CC)CC)n1	TDP1 cell noCPT 21µM, TDP1 cell CPT 26µM
